The source of these data is PubChem BioAssay (NCATS).

Values without a mark were called inactive. Inconclusive results are not listed. Active and inactive are the calls of the source. Unless noted, calls come from the whole dose curve; as a rule, active = well fitted curve in the direction sought with a large enough effect; inconclusive = small, poorly fitted or top-dose-only effect, or another doubt; inactive = no such curve, though single readings can be large; an effect the other way counts as inactive or inconclusive.

The nature of experiment [1]: Viability counterscreen for antagonist of constitutive androstane receptor (CAR) against the NCATS DSHEA and TCM libraries (AID 1794837).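 Note: compound exposure lasted 24 h before viability reading; 0% is about no effect.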 The procedure, abridged:
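Counterscreen performed in a 1536-well qHTS format using HepG2-CYP2B6-hCAR cells; samples titrated in the presence of 48 uM CITCO, with viability measured fluorometrically (405/540 nm) after 24 h.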

Experiment [2] can be described thus: Viability counterscreen for agonist of constitutive androstane receptor (CAR) against the NCATS DSHEA and TCM libraries (AID 1794838).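 Note: cells exposed to compound for 24 h; 0% is about no effect.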 The procedure, abridged:
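Multiplexed counterscreen: after 24 h compound exposure with 0.75 uM PK11195, HepG2-CYP2B6-hCAR viability was quantified fluorimetrically (CellTiter-Fluor, 405/540 nm) prior to the ONE-Glo luciferase read.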

The target of experiment [3] is Nuclear receptor subfamily 1 group I member 3 (Homo sapiens) (UniProt Q14994). Briefly: Primary qHTS for agonist of constitutive androstane receptor (CAR) against the NCATS DSHEA and TCM libraries (AID 1794839).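 Note: HepG2 cells expressing human CAR with a CYP2B6 reporter plus PK11195 antagonist; luciferase reporter luminescence read with ONE-Glo; 0% is about no effect.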 In outline: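 Concentration–response screen in HepG2-CYP2B6-hCAR cells under 0.75 µM PK11195; 24 h exposure; luminescent reporter signal with multiplexed fluorescent viability.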
On the technique in general: In qHTS, concentration-response curves come from the screen itself.

Experiment [4] is described as follows: HepG2 viability counterscreen (readout 2: ATP content) against the NCATS DSHEA and TCM libraries (AID 1794840).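 Note: HepG2 cells exposed to substances for about 24 h; 0% is about no effect.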 In outline:
(§1)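 After HepG2 cells attach for ~4 h, substances are added and incubated ~24 h at 37C, 5% CO2. GF-AFC fluorescence then CellTiter-Glo luminescence give protease and ATP readouts.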
(Counterscreens check selectivity or assay interference.)

Experiment [5] in a line: HepG2 viability counterscreen (readout 1: protease activity) against the NCATS DSHEA and TCM libraries (AID 1794841).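 Note: cells exposed to compounds for about 24 h before the protease read; 0% is about no effect.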 In outline: as §1
The target in experiment [6] is Metallo-beta-lactamase type 2 (Klebsiella pneumoniae) (UniProt C7C422). Briefly: qHTS to identify inhibitors of the New Delhi Metallo-beta-lactamase (NDM): assay validation screen against the NCATS LOPAC Collection (AID 1794843).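 Note: nitrocefin turnover by NDM-1 measured as 485 nm absorbance at plateau; % is set by controls: 0 for no effect and ±100 for the full control effect.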 In outline:
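NDM-1 at 2 nM final in 50 mM HEPES pH 7.0 with 1 uM ZnSO4 and 0.01% Tween20 was preincubated with library compounds in DMSO. Nitrocefin (50 uM stock) was then added, and absorbance at 485 nm was read at the kinetic plateau.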

Experiment [7] has as its target Glutathione peroxidase 1 (Homo sapiens) (UniProt P07203). Briefly: Primary qHTS Assay for Inhibitors of Recombinant Selenoprotein Glutathione Peroxidase 1 (GPX1) (AID 1845191). Note: nearly all actives have a fitted effect of over 65% in size. Note: potency is the fitted concentration of half-maximal effect. In outline: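 NADPH consumption tracked by fluorescence at 340/450 nm between t=0 and t=15 min, room temperature. Final mix: 10 nM GPX1, 100 nM glutathione reductase, 1 mM GSH, 0.5 mM NADPH, 0.5 mM cumene hydroperoxide, 0.01% BSA; 30 min compound–enzyme preincubation.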

For experiment [8], the target named is Phospholipid hydroperoxide glutathione peroxidase GPX4 (Homo sapiens) (UniProt P36969). The experiment in a line: Primary qHTS Assay for Inhibitors of Recombinant Selenoprotein Glutathione Peroxidase 4 (GPX4) (AID 1845192). Note: nearly all actives have a fitted effect of over 65% in size. In outline: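 NADPH consumption followed by fluorescence at 340/450 nm, t=0 and after 15 min at room temperature. Reaction started with cumene hydroperoxide (0.5 mM final) after 30 min compound–GPX4 preincubation; final 200 nM GPX4, 100 nM GR, 1 mM GSH, 0.5 mM NADPH.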

For experiment [9], the target named is Cytochrome P450 3A4 (Homo sapiens) (UniProt P08684). Briefly: qHTS for inhibitors of CYP3A4 against the NCATS DSHEA and TCM libraries (AID 1919971).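 Note: % is set by controls: 0 for no effect and ±100 for the full control effect; inhibition lowers luminescence from luciferin made by CYP3A4.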 In outline:
(§2)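 Substances were tested against enzyme with a pro-luciferin substrate; minus-enzyme wells served as background. After NADPH-initiated oxidation (30-45 min, RT), light was generated with P450-Glo reagent.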

Experiment [10] addresses Cytochrome P450 2D6 (Homo sapiens) (UniProt P10635). Briefly: qHTS for inhibitors of CYP2D6 against the NCATS DSHEA and TCM libraries (AID 1919972). Note: % is set by controls: 0 for no effect and ±100 for the full control effect. In outline: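 qHTS, concentration–response format with most substances from 19.5 nM. CYP2D6 + pro-luciferin substrate, 15 min with compound, then 1x NADPH regen, 30–45 min RT dark. Glo detection 30 min, luminescence. Quinidine control.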

Experiment [11] has as its target Cytochrome P450 2C9 (Homo sapiens) (UniProt P11712). Briefly: qHTS for inhibitors of CYP2C9 against the NCATS DSHEA and TCM libraries (AID 1919973).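 Note: luminogenic pro-luciferin CYP2C9 substrate turned into luciferin with NADPH regeneration; % is set by controls: 0 for no effect and ±100 for the full control effect.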 The procedure, abridged:
as §2

Experiment [12] addresses Cytochrome P450 2C19 (Homo sapiens) (UniProt P33261). Briefly: qHTS for inhibitors of CYP2C19 against the NCATS DSHEA and TCM libraries (AID 1919974).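 Note: luminescence from luciferin released by CYP2C19 oxidation of a pro-luciferin substrate; % is set by controls: 0 for no effect and ±100 for the full control effect.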 In outline:
as §2

Experiment [13] can be described thus: KB-3-1 P-gp reporter qHTS against the NCATS DSHEA and TCM libraries (AID 1919975). Note: 0% is about no effect. The procedure, abridged: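 Cell viability qHTS: 500 KB-3-1 cells/well, substances in titration, ~72 h, 37C; luminescent CellTiter-Glo read.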
Experiment [14] has as its target Cytochrome P450 1A2 (Homo sapiens) (UniProt P05177). The experiment in a line: qHTS for inhibitors of CYPIA2 against the NCATS DSHEA and TCM libraries (AID 1919976). Note: % is set by controls: 0 for no effect and ±100 for the full control effect. The procedure, abridged:
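Luminescence read-out: pro-luciferin converted to D-luciferin by CYP1A2, detected with P450-Glo reagent after 30 min RT. Enzyme plus substrate got compounds for 15 min RT; NADPH regeneration solution (final 1x) started a 30-45 min reaction, light-protected.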

A short description of experiment [15]: qHTS Counterscreen for compound interference against the NCATS DSHEA and TCM libraries (AID 1919978).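 Note: compounds preincubated with 1 µM D-luciferin or buffer before detection reagent; % of control where 0% means no effect.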 As to conditions: firefly luciferase detection reagent interference, luminescence. The procedure, abridged: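 Interference check: test samples were incubated with D-luciferin (final 1 uM) or buffer only for 15 min, room temperature, in a qHTS titration up to 39.8 uM, then developed with detection reagent and read by luminescence.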

The nature of experiment [16]: NCATS anti-infectives library activity on the primary C. elegans qHTS viability assay (AID 1745855; calls by dose curve). Conditions: C. elegans worm area imaging, day 7; at 41.8 µM (top of the series). In outline:
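Titration-based screen in worms: eggs hatched overnight in M9, L1 larvae fed TOP10 capsules in S medium with compound, incubated 21 °C for 7 days; fluorescent objects gated by size and intensity at days 0, 3 and 7.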

Experiment [17] deals with Luciferin 4-monooxygenase (Photinus pyralis) (UniProt P08659). Briefly: Primary firefly luciferase (FLuc) qHTS assay for identification of artifact compounds. (AID 1845220). Note: nearly all actives have a fitted effect of over 60% in size. Note: potency is the fitted concentration of half-maximal effect. In outline: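 FLuc 10 nM; luciferin 10 uM; ATP 10 uM; Tris-acetate pH 7.6, Mg-acetate 10 mM; 15 min RT preincubation; 5 min reaction; luminescence.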
Experiment [18] has as its system Nanoluciferase (engineered Oplophorus gracilirostris luciferase). The experiment in a line: Primary Nanoluciferase (NLuc) qHTS assay for identification of artifact compounds. (AID 1845222). Note: potency is the fitted concentration of half-maximal effect. In outline: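 NLuc from S16 cell medium (1:55) plus test compounds, 15 min, room temperature. Luminescence after Nano-Glo (1:100) addition, 5 min.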
A short description of experiment [19]: Primary redox qHTS assay for identification of artifact compounds. (AID 1845223).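 Note: 0% = DMSO and 100% = reference compound.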 The procedure, abridged: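 Redox-cycling detection via DTT (250 uM final) oxidation coupled to Amplex Red (25 uM)/HRP (250 mU/mL) in HBSS. 15 min preincubation plus 30 min after DTT, room temperature. Ex/Em 525/598 nm; 4-parameter Hill fit against DMSO and 10 uM DA3003.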
Experiment [20] is described as follows: Primary fluorescence-based thiol-reactive (MSTI) qHTS assay for identification of artifact compounds. (AID 1845221).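 Note: thiol-reactive compounds lower the probe fluorescence signal; nearly all actives have a fitted effect of over 65% in size.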 In outline: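 MSTI probe at 4 uM final in 2% DMSO/PBS pH 7.4; compounds, 1 h at room temperature in dark. Fluorescence Ex/Em 525/598 nm, normalised to Acetyl-MSTI and MSTI, fitted to 4-parameter Hill.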

Sequence of Phospholipid hydroperoxide glutathione peroxidase GPX4 (Homo sapiens) (P36969 whole entry, looked up): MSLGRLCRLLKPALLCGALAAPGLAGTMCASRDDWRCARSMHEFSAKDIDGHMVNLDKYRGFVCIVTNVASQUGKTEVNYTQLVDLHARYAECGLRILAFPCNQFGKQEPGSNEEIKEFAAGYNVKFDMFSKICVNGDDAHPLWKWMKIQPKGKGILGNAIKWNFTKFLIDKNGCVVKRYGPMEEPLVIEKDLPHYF
Sequence of Metallo-beta-lactamase type 2 (Klebsiella pneumoniae) (C7C422 whole entry, looked up): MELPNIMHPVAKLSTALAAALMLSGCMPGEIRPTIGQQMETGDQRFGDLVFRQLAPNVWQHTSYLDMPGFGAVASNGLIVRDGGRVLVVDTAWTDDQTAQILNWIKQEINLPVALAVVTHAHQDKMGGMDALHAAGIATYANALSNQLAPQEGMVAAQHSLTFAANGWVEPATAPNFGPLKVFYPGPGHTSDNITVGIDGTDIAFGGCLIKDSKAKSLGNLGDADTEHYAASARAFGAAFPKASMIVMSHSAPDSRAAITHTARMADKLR
Sequence of Glutathione peroxidase 1 (Homo sapiens) (P07203 whole entry, looked up): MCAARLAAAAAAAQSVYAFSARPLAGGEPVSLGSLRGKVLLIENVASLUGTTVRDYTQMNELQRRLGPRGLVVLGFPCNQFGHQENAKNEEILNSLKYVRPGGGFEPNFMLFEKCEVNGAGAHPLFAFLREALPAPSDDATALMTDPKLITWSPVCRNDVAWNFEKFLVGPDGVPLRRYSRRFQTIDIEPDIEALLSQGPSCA
Sequence of Cytochrome P450 3A4 (Homo sapiens) (P08684 whole entry, looked up): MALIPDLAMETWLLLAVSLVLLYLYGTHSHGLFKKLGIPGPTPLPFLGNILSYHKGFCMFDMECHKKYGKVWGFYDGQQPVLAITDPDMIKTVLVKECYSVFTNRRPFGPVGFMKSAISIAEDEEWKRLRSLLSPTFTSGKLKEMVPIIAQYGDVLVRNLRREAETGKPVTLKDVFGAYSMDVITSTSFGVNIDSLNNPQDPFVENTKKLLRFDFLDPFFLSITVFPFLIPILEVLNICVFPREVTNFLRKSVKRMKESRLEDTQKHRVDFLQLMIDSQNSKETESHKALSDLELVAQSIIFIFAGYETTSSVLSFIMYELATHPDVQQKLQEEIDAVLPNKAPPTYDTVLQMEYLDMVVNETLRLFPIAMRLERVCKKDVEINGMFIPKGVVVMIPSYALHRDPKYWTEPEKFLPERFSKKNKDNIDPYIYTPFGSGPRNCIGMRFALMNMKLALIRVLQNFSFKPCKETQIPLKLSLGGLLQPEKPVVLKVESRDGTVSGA
Sequence of Nuclear receptor subfamily 1 group I member 3 (Homo sapiens) (Q14994 whole entry, looked up): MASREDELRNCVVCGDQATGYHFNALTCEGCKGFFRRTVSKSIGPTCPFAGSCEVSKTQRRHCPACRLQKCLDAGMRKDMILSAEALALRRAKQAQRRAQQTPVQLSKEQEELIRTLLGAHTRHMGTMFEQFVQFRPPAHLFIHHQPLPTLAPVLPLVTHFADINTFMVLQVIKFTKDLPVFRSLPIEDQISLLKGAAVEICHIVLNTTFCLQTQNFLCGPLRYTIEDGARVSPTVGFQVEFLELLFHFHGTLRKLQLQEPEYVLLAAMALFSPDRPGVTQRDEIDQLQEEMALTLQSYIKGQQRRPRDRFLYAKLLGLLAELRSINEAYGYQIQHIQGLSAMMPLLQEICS
Sequence of Cytochrome P450 2D6 (Homo sapiens) (P10635 whole entry, looked up): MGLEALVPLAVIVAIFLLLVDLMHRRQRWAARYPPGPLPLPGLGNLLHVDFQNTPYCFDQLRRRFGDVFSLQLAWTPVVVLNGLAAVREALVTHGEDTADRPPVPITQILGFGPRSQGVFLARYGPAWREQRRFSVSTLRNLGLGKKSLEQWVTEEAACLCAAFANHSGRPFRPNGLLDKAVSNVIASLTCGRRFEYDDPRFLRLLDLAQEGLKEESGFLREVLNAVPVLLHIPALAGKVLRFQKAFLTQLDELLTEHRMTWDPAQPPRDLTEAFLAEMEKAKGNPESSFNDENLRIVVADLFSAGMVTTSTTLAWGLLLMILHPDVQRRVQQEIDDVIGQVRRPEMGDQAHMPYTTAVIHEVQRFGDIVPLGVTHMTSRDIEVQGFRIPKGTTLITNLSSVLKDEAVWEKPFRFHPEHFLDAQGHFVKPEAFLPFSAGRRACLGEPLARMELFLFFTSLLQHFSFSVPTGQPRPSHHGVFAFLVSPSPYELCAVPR
Sequence of Cytochrome P450 1A2 (Homo sapiens) (P05177 whole entry, looked up): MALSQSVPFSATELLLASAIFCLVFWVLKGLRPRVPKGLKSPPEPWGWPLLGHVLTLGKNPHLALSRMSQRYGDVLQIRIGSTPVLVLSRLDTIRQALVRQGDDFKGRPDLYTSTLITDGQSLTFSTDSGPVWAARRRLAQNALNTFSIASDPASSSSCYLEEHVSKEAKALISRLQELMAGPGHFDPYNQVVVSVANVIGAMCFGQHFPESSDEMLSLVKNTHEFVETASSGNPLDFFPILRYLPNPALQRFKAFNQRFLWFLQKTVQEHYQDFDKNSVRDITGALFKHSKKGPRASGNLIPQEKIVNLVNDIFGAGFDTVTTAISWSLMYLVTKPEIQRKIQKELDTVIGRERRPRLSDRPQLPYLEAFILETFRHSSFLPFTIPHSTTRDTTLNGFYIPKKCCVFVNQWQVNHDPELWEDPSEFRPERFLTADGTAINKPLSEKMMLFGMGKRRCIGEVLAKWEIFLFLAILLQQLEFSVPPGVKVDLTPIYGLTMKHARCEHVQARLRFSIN
Sequence of Cytochrome P450 2C9 (Homo sapiens) (P11712 whole entry, looked up): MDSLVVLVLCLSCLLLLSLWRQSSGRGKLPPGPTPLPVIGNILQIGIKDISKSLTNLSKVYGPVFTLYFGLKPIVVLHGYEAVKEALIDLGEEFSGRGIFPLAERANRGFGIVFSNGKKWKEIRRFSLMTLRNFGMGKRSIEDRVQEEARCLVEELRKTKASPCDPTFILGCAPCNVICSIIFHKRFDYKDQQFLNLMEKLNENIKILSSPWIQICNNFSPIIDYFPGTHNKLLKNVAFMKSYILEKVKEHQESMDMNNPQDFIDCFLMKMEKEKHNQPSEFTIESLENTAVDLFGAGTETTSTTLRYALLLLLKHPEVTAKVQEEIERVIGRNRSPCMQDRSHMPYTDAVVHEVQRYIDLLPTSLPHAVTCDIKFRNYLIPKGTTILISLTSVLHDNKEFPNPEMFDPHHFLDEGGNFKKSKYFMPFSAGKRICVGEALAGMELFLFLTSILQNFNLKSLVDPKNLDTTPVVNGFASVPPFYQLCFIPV
Sequence of Cytochrome P450 2C19 (Homo sapiens) (P33261 whole entry, looked up): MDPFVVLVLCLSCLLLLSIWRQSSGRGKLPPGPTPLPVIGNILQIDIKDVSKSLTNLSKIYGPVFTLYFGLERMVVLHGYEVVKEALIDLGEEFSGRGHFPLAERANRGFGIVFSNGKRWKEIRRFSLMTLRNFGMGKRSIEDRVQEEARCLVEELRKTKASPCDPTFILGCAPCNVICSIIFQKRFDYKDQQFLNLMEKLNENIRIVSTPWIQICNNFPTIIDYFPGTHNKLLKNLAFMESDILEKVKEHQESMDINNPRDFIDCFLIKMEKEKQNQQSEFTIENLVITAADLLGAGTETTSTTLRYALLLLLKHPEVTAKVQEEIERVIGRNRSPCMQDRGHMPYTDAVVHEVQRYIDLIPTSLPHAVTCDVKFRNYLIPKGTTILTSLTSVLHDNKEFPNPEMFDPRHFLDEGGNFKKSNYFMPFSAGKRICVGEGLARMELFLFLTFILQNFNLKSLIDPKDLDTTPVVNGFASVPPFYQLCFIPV

Take `C[N+](C)(C)CCO`: the call in experiment [1], in experiment [2], in experiment [3], in [4], in experiment [5] and in experiment [6] was inactive. Besides, the compound was called inactive in experiment [9], in [10], in experiment [11] and in experiment [13]. In addition, the Potency result in [7], in experiment [8], in [12] and in experiment [14] was “inactive” throughout. In addition, in experiment [15], the max response was 2.09%.
Regarding `Clc1ccc2c(c1)N=C(N1CCNCC1)c1ccccc1N2`, the compound was called inactive in experiment [16], in experiment [6] and in experiment [19]. Moreover, the Potency entry in [7], in experiment [8], in [17] and in experiment [18] was “inactive” throughout.
Regarding `C[C@@H](O[C@H]1OCCN(Cc2n[nH]c(=O)[nH]2)[C@H]1c1ccc(F)cc1)c1cc(C(F)(F)F)cc(C(F)(F)F)c1`, in [7], the Potency entry is “inactive”.
Take `O=C1NC(=O)/C(=C/c2ccc3c(c2)OC(F)(F)O3)S1`: the call in [6] and in experiment [19] was inactive. Further, the Potency entry in [7], in experiment [8], in [20] and in experiment [18] was “inactive” throughout. In experiment [17], the Potency is 9.53 µM (active).
`O=C(Nc1ccc(S(=O)(=O)N2CCOCC2)cc1)c1cc(Cl)ccc1NS(=O)(=O)c1ccc(Cl)s1`: the Potency entry in experiment [7] was “inactive”.
As for `Cn1cnc2c(NCc3ccccc3)nc(NCCO)nc21`, the outcome in experiment [6] was inactive. Moreover, the Potency entry in experiment [7] and in experiment [8] was “inactive” throughout.
With `Oc1ccc(CCNCCCCCCNCCc2ccccc2)cc1O`, the Potency entry in [7] was “inactive”.
Turning to `NC(N)=NCCCCN=C(N)N`, the result in [6] was inactive. In addition, the Potency entry in [7] and in experiment [8] was “inactive” each time.
As for `CC(C)N(CCC(=O)c1ccc2ccccc2c1)Cc1ccccc1`, the result in experiment [6] and in experiment [19] was inactive. Further, the Potency entry in experiment [7], in [8], in [17] and in experiment [20] was “inactive” throughout. In addition, the Potency in [18] was 1.2 µM (active).
Take `Nc1ncnc2n[nH]c(Nc3ccc(F)cc3)c12`: the result in experiment [6] and in [19] was inactive. For the same compound, the Potency result in [7], in experiment [8], in [17] and in experiment [18] was “inactive” throughout.
For `COc1cccc2c1[C@@H]1CN(CCCCn3c(=O)[nH]c4c(sc5ncc(-c6ccccc6)nc54)c3=O)C[C@@H]1CO2`, in experiment [6], the result was inactive. Besides, in experiment [7], the Potency result was “inactive”.
On to `CCCc1c2oc(C(=O)O)cc(=O)c2cc2c(=O)cc(C(=O)O)n(CC)c12`, for which the Potency result in experiment [7] is “inactive”.
As to `CC(C)C(=O)OCc1cccc(OC(=O)[C@@H]2N3C(=O)[C@@H](NC(=O)Cc4ccccc4)[C@H]3SC2(C)C)c1`, the Potency result in [7] is “inactive”.
On the same count and under the same terms, the figure for `COc1c(N2C[C@@H]3CCCN[C@@H]3C2)c(F)cc2c(=O)c(C(=O)O)cn(C3CC3)c12` is 14.3 µM (active).
